Consider 4 molecules from PubChem BioAssay.

Values joined by “and” are separate entries in the source; they are usually repeats but may differ in a detail not shown here. Identical values can stand only once. Where a structure was tested more than once in an assay, its records may differ in their call. Active and inactive are the calls of the source.

Assay [1] in a line: small molecules captured by biotinylated probe aFSTL3 – biochemical, small-molecule microarray, fluorescence 635/667, stem cell growth factor project, primary screen (AID 1064).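 Also: measures binding of the biotinylated anti-FSTL3 antibody to printed compounds.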 To be noted: higher = more signal.
Assay [2] is described as follows: binders from COS7 lysate, DM2A8 probe, primary screen, torsin A project, cell lysate, small-molecule microarray, fluorescence 635/667 (AID 1065). To be noted: higher = more signal, COS7 lysate expressing mutant human TOR1A.
A short description of assay [3]: small molecules captured by biotinylated probe aFGF2 – biochemical, small-molecule microarray, fluorescence 635/667, stem cell growth factor project, primary screen (AID 1067).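 Also: measures binding of biotinylated aFGF2 protein to printed compounds on slides; z-score merges feature fluorescence and signal-to-noise across triplicate slides.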 The conditions noted are these: higher = more signal.
Assay [4] in a line: small molecules captured by biotinylated probe aFGF10 – biochemical, small-molecule microarray, fluorescence 635/667, stem cell growth factor project, primary screen (AID 1071).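 Also: score merges 667 nm spot intensity and signal to noise from triplicate slides.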 To be noted: higher = more signal.
Assay [5] deals with Neurogenic locus notch homolog protein 2 (Homo sapiens) (UniProt Q04721). The experiment in a line: small molecules binding Notch2 protein – biochemical, small-molecule microarray, 635 nm fluorescence, stem cell growth factors, primary screen (AID 1073). The conditions noted are these: higher = more signal.
Assay [6] addresses Pro-neuregulin-1, membrane-bound isoform (Homo sapiens) (UniProt Q02297). The experiment in a line: small molecules binding neuregulin-1 protein – biochemical, small-molecule microarray, fluorescence 635/667, psychiatric disease protein project, primary screen (AID 1075).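 Also: score combines 667 nm spot fluorescence with signal to noise.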 The conditions noted are these: NRG1 binding, 635 nm fluorescence, higher = more signal.
Assay [7] concerns Neuregulin-1 EGF-like domain. The assay is described as follows: small molecules binding NRG1 EGF domain – biochemical, small-molecule microarray, 635 nm fluorescence, primary screen (AID 1081).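 Also: binding of the protein to compounds printed on small-molecule microarray slides.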 To be noted: higher = more signal.
A short description of assay [8]: FRG1 expression reporter modulators in myotubes – cell-based, C2C12 myotubes, firefly/Renilla luciferase, luminescence, FRG1 inhibition for FSHD, primary screen (AID 1084). The conditions noted are these: FRG1 promoter luciferase, higher = more signal, called active from +8 up or from −8 down.
Assay [9] is described as follows: small molecules captured by biotinylated probe aFST – biochemical, small-molecule microarray, fluorescence 635/667, stem cell growth factor project, primary screen (AID 1086).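 Also: score merges 667 nm fluorescence with signal-to-noise of each printed compound spot.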 To be noted: higher = more signal.
A short description of assay [10]: binders of probe aHhip on microarray, primary screen, stem cell growth factor project, biochemical, small-molecule microarray, fluorescence 635/667 (AID 1087).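 Also: score merges spot fluorescence at 667nm with spot signal to noise ratio.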 To be noted: higher = more signal.
Assay [11] concerns PRMT1 (protein arginine N-methyltransferase 1). The assay is described as follows: small molecules binding arginine methyltransferase PRMT1 – biochemical, small-molecule microarray, 635 nm fluorescence, primary screen (AID 1088).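 Also: binding of Prmt1 protein to compounds spotted on small-molecule microarray slides.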 The conditions noted are these: higher = more signal.
A short description of assay [12]: growth effects on S. cerevisiae YJM789 – YJM789 clinical isolate, OD600, 24 h, basal, primary screen (AID 1089).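 Also: growth of clinical yeast isolate S. cerevisiae YJM 789 seeded 1000 cells per well; test concentration not given here.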 The conditions noted are these: higher = more signal, called active from +8 up or from −8 down.
Assay [13] in a line: S. pombe growth modifiers, basal conditions – strain 972, OD600, 24 h, no modulator, primary screen (AID 1090).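 Also: basal condition with compound alone and no growth modifier present; test concentration not given here.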 The conditions noted are these: S. pombe 972 growth, higher = more signal, called active from +8 up or from −8 down.
A short description of assay [14]: budding yeast growth modifiers under rapamycin – strain BY4716, OD600, 96 h, primary screen (AID 1091). Also: test concentration not given here. The conditions noted are these: S. cerevisiae BY4716 + rapamycin, higher = more signal, called active from +8 up or from −8 down.
The target of assay [15] is Torsin-1A-interacting protein 2 (Homo sapiens) (UniProt Q8NFQ8). The assay is described as follows: small molecules binding lysate-expressed LULL1 – cell lysate, human LULL1 lysate, 635/667 nm fluorescence, primary screen (AID 1092).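 Also: score merges per-feature 667 nm fluorescence with signal-to-noise.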 To be noted: small-molecule microarray, hLULL1 lysate binding, 635 nm fluorescence; higher = more signal.
Assay [16] can be described thus: optical density change of DRC41 E. coli – strain DRC41, OD650, 24 h, E. coli filamentation project, primary screen (AID 1093).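 Also: MC1000 strain lacking acrAB efflux and sulA so SOS filamentation is blocked; test concentration not given here.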 The conditions noted are these: E. coli DRC41 growth, higher = more signal, called active from +8 up or from −8 down.
A short description of assay [17]: probe aLefty2 binding to arrayed compounds – biochemical, biotinylated probe, 635/667 nm fluorescence, primary screen (AID 1094).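 Also: score merges spot fluorescence near 667 nm with spot signal-to-noise ratio.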 To be noted: small-molecule microarray, higher = more signal.
Assay [18] relates to Noggin (protein binding on small-molecule microarray). The assay is described as follows: small molecules binding Noggin protein – biochemical, 635/667 nm fluorescence, primary screen (AID 1095).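 Also: score merges 667 nm feature fluorescence with signal to noise over triplicate slides.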 To be noted: 635 nm fluorescence, higher = more signal.
For assay [19], the target named is Neurogenic locus notch homolog protein 3 (Homo sapiens) (UniProt Q9UM47). The assay is described as follows: small molecules binding NOTCH3 protein – biochemical, 635/667 nm fluorescence, primary screen (AID 1096). The conditions noted are these: small-molecule microarray, 635 nm fluorescence, higher = more signal.
A short description of assay [20]: probe aEGFR binding to arrayed compounds – biochemical, biotinylated probe, 635/667 nm fluorescence, primary screen (AID 1097).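 Also: probe is a biotinylated anti-EGFR antibody binding compounds printed on slides; score combines fluorescence near 667 nm and signal to noise of each spot.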 The conditions noted are these: small-molecule microarray, higher = more signal.

Neurogenic locus notch homolog protein 3 (Homo sapiens), sequence (Q9UM47 whole entry, looked up): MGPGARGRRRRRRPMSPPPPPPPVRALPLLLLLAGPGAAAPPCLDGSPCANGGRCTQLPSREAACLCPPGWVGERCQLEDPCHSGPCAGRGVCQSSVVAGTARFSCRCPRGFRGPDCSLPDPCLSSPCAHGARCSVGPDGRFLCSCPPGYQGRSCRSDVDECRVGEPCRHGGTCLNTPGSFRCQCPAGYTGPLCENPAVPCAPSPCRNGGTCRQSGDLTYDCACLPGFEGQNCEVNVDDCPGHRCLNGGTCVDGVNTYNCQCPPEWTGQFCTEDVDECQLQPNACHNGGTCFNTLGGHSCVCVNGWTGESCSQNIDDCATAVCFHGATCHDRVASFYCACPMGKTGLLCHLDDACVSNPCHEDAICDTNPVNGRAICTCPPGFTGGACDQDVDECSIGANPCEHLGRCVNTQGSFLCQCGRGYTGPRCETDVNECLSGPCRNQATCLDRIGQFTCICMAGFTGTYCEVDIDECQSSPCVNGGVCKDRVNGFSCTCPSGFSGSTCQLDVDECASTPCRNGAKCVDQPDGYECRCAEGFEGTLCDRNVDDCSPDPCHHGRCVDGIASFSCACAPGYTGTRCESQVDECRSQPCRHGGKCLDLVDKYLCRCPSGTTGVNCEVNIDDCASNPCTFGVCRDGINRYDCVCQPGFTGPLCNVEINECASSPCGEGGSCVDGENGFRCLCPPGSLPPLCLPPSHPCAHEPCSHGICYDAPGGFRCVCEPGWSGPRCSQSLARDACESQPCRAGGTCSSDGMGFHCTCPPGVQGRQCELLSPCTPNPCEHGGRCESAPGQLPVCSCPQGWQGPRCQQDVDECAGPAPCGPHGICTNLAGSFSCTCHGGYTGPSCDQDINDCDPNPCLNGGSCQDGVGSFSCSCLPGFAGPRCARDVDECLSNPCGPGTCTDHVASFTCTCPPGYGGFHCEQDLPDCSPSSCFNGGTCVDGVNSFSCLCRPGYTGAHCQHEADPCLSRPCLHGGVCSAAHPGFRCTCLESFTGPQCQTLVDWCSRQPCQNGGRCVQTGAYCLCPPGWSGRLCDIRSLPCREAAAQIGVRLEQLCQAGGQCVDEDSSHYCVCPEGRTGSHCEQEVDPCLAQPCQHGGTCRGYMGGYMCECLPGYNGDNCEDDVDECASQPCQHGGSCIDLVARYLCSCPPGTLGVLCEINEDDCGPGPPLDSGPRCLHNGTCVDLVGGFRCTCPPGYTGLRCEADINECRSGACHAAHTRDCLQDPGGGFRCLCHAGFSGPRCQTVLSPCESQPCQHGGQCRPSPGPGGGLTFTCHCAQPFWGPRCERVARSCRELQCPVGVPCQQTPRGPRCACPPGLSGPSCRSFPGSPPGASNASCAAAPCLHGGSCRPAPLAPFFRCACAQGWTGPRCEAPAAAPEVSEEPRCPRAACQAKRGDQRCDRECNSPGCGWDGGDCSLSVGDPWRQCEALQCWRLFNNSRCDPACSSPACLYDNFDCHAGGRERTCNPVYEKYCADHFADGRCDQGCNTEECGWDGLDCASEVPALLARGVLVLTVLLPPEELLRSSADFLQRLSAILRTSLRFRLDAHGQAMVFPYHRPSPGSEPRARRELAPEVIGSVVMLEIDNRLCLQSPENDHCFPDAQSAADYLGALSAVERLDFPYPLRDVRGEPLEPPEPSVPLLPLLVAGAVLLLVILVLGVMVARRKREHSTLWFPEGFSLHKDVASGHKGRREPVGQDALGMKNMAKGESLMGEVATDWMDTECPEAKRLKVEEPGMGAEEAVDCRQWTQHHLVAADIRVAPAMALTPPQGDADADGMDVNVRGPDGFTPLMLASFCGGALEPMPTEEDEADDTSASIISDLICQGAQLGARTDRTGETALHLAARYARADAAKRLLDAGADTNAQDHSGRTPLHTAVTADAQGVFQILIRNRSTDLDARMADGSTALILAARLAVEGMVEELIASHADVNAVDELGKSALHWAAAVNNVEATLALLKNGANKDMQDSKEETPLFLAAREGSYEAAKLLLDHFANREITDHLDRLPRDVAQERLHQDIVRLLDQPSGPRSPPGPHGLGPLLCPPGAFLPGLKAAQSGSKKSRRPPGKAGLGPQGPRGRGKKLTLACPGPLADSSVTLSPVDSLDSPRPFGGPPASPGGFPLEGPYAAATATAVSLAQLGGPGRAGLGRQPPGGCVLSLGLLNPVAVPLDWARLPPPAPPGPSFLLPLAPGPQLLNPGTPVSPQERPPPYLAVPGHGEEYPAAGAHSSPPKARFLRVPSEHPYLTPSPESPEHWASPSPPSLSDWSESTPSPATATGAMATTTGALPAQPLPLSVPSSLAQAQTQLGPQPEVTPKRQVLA
Pro-neuregulin-1, membrane-bound isoform (Homo sapiens), sequence (Q02297 whole entry, looked up, the tested form may be a part, canonical isoform): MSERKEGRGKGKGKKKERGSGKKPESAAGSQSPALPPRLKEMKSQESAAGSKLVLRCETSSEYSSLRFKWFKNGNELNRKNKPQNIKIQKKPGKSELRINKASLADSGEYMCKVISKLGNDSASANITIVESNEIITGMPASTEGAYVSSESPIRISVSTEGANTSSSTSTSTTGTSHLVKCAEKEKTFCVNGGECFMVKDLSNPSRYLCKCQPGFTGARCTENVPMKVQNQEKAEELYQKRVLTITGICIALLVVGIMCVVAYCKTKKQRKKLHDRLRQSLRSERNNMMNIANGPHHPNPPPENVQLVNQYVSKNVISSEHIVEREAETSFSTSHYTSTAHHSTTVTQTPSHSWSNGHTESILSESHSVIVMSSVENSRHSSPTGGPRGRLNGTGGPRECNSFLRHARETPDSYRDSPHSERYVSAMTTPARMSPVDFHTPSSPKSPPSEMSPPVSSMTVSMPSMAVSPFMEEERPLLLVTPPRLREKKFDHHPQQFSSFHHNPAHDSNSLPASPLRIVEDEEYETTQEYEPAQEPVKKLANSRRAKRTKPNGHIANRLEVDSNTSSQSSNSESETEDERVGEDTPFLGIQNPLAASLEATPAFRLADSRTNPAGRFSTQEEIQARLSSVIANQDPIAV
Torsin-1A-interacting protein 2 (Homo sapiens), sequence (Q8NFQ8 whole entry, looked up): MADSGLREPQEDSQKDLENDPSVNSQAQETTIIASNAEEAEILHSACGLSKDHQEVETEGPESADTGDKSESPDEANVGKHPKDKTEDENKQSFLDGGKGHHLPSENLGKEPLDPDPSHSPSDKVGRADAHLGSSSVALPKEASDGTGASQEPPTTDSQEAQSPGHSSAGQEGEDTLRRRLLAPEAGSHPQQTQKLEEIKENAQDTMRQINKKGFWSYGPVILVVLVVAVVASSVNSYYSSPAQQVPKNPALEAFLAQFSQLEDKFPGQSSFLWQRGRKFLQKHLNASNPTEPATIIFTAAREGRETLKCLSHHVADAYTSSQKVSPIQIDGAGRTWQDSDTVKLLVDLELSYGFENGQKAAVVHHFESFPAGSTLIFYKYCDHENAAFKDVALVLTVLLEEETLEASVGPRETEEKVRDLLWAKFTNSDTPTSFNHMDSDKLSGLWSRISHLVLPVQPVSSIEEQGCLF

Turning to `C=CCN(C(=O)C1N(C(C)(C)CO)C(=O)C2C(C(=O)O)C3C=CC21O3)C(C)(C)C` (stereo not given), the composite z-score is 0.974 and 1.67 in assay [1]; -1.54 and -0.705 in [2]; -0.232 and -0.112 in assay [3]; -1.48 and 0.207 in assay [4]; -2.19 and -1.87 in assay [5]; -0.396 and 0.389 in assay [6]. Moreover, the composite z-score in [7] was 0.154 and 1.46; in [9] it was -1.37 and -1.24; in assay [10] it was -0.427 and -0.0994; in assay [11], -0.805 and -0.846; in [15], -0.139 and 1.91; in assay [17] it was 0.003 and 0.146. Besides, the composite z-score in assay [18] was -2.82 and -3.2; in [19] it was -1.74 and -1.4; in assay [20], -0.347 and -0.228. The z-score was 0.198 (inactive) and -0.0048 (inactive) in [8]; 0.69 (inactive) and 1.34 (inactive) in [12]; 0.53 (inactive) and 0.365 (inactive) in assay [13]; 0.961 (inactive) and 1.35 (inactive) in [14]; -0.0599 (inactive) and 0.474 (inactive) in [16].
Regarding `C=CCN(Cc1ccccc1)C(=O)C1N(C(C)(C)CO)C(=O)C2C(C(=O)O)C3C=CC21O3` (stereo not given), the composite z-score in assay [1] is 0.666 and 0.391; in [2] it was 2.08 and -1.13; in [3] it was -0.206 and 0.511; in [4], -2.12 and -0.387; in assay [5], -2.15 and -1.36; in [6], -1 and -0.987. Besides, the composite z-score in assay [7] is -0.372 and 0.11; in assay [9], -0.847 and -1.28; in assay [10], -0.274 and -0.169; in assay [11], -1.67 and -1.32; in [15] it was -0.696 and -1.91; in assay [17] it was -0.0563 and -0.136. The composite z-score in assay [18] was -2.68 and -1.76; in [19], -1.46 and -1.43; in assay [20], -0.25 and -0.242. The z-score in [8] is 0.551 (inactive) and 0.312 (inactive); in assay [12] it was -0.421 (inactive) and -0.475 (inactive); in [13] it was -0.369 (inactive) and -0.243 (inactive); in assay [14], -0.13 (inactive) and -0.429 (inactive); in assay [16], -0.333 (inactive) and 1.73 (inactive).
For `CCC[C@@H]1C[C@@]1(CCC)[C@@H](NC(=O)c1ccc(-c2ccccc2)cc1)c1cccc(Cl)c1`, the composite z-score is 2.36 and 0.236 in assay [1]; 0.995 and -0.712 in assay [2]; 0.736 and -0.171 in assay [3]; -0.636 and 0.226 in [4]; -1.01 and 1.53 in assay [5]; -0.612 and 1.2 in assay [6]. Also, the composite z-score is -0.62 and 1.11 in assay [7]; 1.96 and 0.48 in [9]; 2.73 and 0.663 in assay [10]; -0.13 and -0.434 in assay [11]; 0.678 and 3.32 in [15]; 1.07 and 0.266 in [17]. Moreover, the composite z-score is 0.191 and -0.508 in assay [18]; -0.585 and 0.419 in [19]; 0.78 and -0.0975 in [20]. For the same molecule, the z-score in [8] was -1 (inactive) and 0.245 (inactive); in assay [12], -0.173 (inactive) and 0.948 (inactive); in assay [13], -12.7 (active) and 1.75 (inactive); in assay [14], -0.86 (inactive) and 1.18 (inactive); in assay [16] it was -1.33 (inactive) and -0.003 (inactive).
For the molecule `CC(C)[Si]1(C(C)C)OCc2cc(CCCc3cc4c(c(CCc5ccccc5)n3)[Si](C(C)C)(C(C)C)OC4)nc(CCc3ccccc3)c21`, the composite z-score in [1] was -0.0088 and -0.516; in [2], 0.0696 and 0.445; in assay [3] it was -0.105 and -0.12; in assay [4] it was -0.841 and 0.402; in assay [5], -0.0702 and 0.469; in assay [6] it was -0.429 and -0.0826. Moreover, the composite z-score in assay [7] was -0.688 and 0.277; in [9] it was -0.0006 and 0.0171; in [10] it was 0.141 and 0.065; in [11], 0.393 and 0.722; in assay [15], 0.227 and 0.364; in assay [17], -0.128 and -0.0479. Also, the composite z-score is -0.0022 and 0.42 in assay [18]; -0.604 and 0.721 in assay [19]; -0.157 and -0.0594 in [20]. Also, the z-score in [8] was -0.712 (inactive) and 0.124 (inactive); in assay [12], 0.873 (inactive) and 0.702 (inactive); in [13], -19.7 (active) and 0.733 (inactive); in assay [14] it was -1.25 (inactive) and 0.323 (inactive); in assay [16], 2.13 (inactive) and -1.16 (inactive).
